# How the values were obtained:
# Experiment in all cases: PBM binding z-score (relative to random genomic background probes); higher = stronger binding; sequences stand for … in GC…GCGATTGACAGCGTAGAATGAAGG
# [1] = tested on: FXR:RXRa (NR concentration 270 nM, RXRa partner concentration 90 nM)
# Procedure, shortened: (§1)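 Regression normalization was applied to scanned fluorescence from custom Agilent 4×180K protein-binding microarrays. Before scanning, arrays were incubated 1 h with ligand-free nuclear receptor dimers, and binding was detected with antibodies against each partner (one per run). Binding z-scores use the random background probes as reference.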
# [2] = tested on: LXRa:RXRa (NR concentration 270 nM, RXRa partner concentration 90 nM)
# Procedure, shortened: as §1
# [3] = tested on: LXRa homodimer (NR concentration 270 nM)
# Procedure, shortened: as §1
# [4] = tested on: LXRb:RXRa (NR concentration 270 nM, RXRa partner concentration 90 nM)
# Procedure, shortened: as §1
# [5] = tested on: LXRb homodimer (NR concentration 270 nM)
# Procedure, shortened: as §1
# [6] = tested on: PPARa:RXRa (NR concentration 270 nM, RXRa partner concentration 90 nM)
# Procedure, shortened: as §1
# [7] = tested on: PPARg:RXRa (NR concentration 180 nM, RXRa partner concentration 90 nM)
# Procedure, shortened: as §1
# [8] = tested on: PPARg:RXRa 270nM:90nM, anti-RXR (NR concentration 270 nM, RXRa partner concentration 90 nM)
# Procedure, shortened: as §1
# [9] = tested on: PPARg:RXRa 30nM:10nM, anti-RXR (NR concentration 30 nM, RXRa partner concentration 10 nM)
# Procedure, shortened: as §1
# [10] = tested on: PPARg:RXRa 90nM:30nM, anti-RXR (NR concentration 90 nM, RXRa partner concentration 30 nM)
# Procedure, shortened: as §1
# [11] = tested on: PPARg:RXRa DBDmut IVT, anti-RXR (DBD mutation: RXRa K156A/R161A, NR concentration 270 nM, RXRa partner concentration 90 nM)
# Procedure, shortened: as §1
# [12] = tested on: PPARg:RXRa IVT, anti-PPARg (NR concentration 270 nM, RXRa partner concentration 90 nM)
# Procedure, shortened: as §1
# [13] = tested on: PPARg DBDmut:RXRa IVT, anti-PPARg (DBD mutation: PPARg1 K132A/R137A, NR concentration 270 nM, RXRa partner concentration 90 nM)
# Procedure, shortened: as §1
# [14] = tested on: PPARg DBDmut IVT, anti-PPARg (DBD mutation: PPARg1 K132A/R137A, NR concentration 270 nM)
# Procedure, shortened: as §1
# [15] = tested on: PPARg homodimer (NR concentration 180 nM)
# Procedure, shortened: as §1
# [16] = tested on: PXR:RXRa (NR concentration 270 nM, RXRa partner concentration 90 nM)
# Procedure, shortened: as §1
# [17] = tested on: PXR homodimer (NR concentration 270 nM)
# Procedure, shortened: as §1
# [18] = tested on: RARa:RXR (NR concentration 270 nM, RXRa partner concentration 90 nM)
# Procedure, shortened: as §1
# [19] = tested on: RARa homodimer (NR concentration 270 nM)
# Procedure, shortened: as §1
# [20] = tested on: RARb:RXRa (NR concentration 270 nM, RXRa partner concentration 90 nM)
# Procedure, shortened: as §1
Sequence,PBM binding z-score [1],PBM binding z-score [2],PBM binding z-score [3],PBM binding z-score [4],PBM binding z-score [5],PBM binding z-score [6],PBM binding z-score [7],PBM binding z-score [8],PBM binding z-score [9],PBM binding z-score [10],PBM binding z-score [11],PBM binding z-score [12],PBM binding z-score [13],PBM binding z-score [14],PBM binding z-score [15],PBM binding z-score [16],PBM binding z-score [17],PBM binding z-score [18],PBM binding z-score [19],PBM binding z-score [20]
TAGCCTAGGTCTTTCAGGGGCCAGTATAGAAAGC,-0.49,-0.379,-0.527,-0.066,-0.296,-0.263,-0.284,-0.623,-0.57,-0.453,-0.411,0.431,-0.836,0.0901,-0.27,-0.417,-0.804,-0.214,-1.24,0.577
TCATATAGGTAAACAGGTGCAAGTCCGTAAGTTA,0.886,1,0.433,1.02,-0.121,1.65,1.1,2.53,3.85,3.12,4.3,2.74,0.88,1.48,1.13,1.33,0.685,1.34,1.57,0.765
CCAACTAGGTCACCGGAAGGTCAAAGTCCGCATG,6.49,5.96,5.35,5.35,1.43,5.81,9.14,7.51,5.79,6.94,8.42,8.36,0.902,1.2,9.32,6.17,2.46,7.7,4.05,5.15
CGAACTAGGTCATTGAAAGGACAGTGAATAGTAA,3.97,2.81,0.177,1.84,0.134,4.42,7.82,6.43,4.13,5.83,8.01,8.24,2.22,2.02,3.92,2.1,0.391,4.04,1.01,4.1

# — the supplement of paper PMC6555819
